This passage reports AC50 and outcome results from PubChem BioAssay (EPA / NIEHS).

Some compounds were tested as several samples or in several runs, with calls that do not always agree. Activity calls are given as the source filed them. The calls were made as follows: active = hit-call score of the fitted dose curve at least 0.9, where 1 is the maximum; inactive = score below 0.9.

Read-out in the test: Interleukin 17A (IL17A), IL17A (gene 3605)
Kind of test: BSK_BT_xIL17A: BioMAP Diversity Plus: BT Assay for Interleukin 17A (IL17A) Biomarker Activity (AID 2284229). The settings on record: primary human B cells with PBMC. Here is the method:
BSK_BT is a cell-based, multiplexed-readout assay that uses B cell and peripheral blood mononuclear cells, a human vascular primary cell co-culture, with measurements taken at 24 hours after chemical dosing in a microplate: 96-well plate.BSK_BT_xIL17A is an assay component measured in the BSK_BT assay. It measures secreted IL-17A related to regulation of gene expression using LumineX xMAP technology.Data from the assay component BSK_BT_xIL17A was analyzed at the endpoint, BSK_BT_xIL17A, in the positive analysis fitting direction relative to DMSO as the negative control and baseline of activity. Using a type of cytokine quantitation reporter, gain or loss-of-signal activity can be used to understand protein changes. To generalize the intended target to other relatable targets, this assay endpoint is annotated to the 'cytokine' intended target family, where the subfamily is 'interleukins'.
The levels of cell surface (or secreted, indicated by the prefix "s") biomarker endpoints were measured by ELISA. Overt cytotoxicity to cells in confluent adherent cultures (all systems other than the BT system) was assessed by measuring total protein levels using sulforhodamine B (SRB) staining in parallel cultures at the time of biomarker measurements, indicated as SRB endpoints. For proliferation assays for adherent cell types, individual cell types are cultured at sub-confluence and relative cell numbers quantified by SRB staining at time points optimized for each system (48 h: 3C and CASM3C systems; 72 h: BT and HDF3CGF systems; 96 h: SAg system). SRB was performed by staining cells with 0.1% SRB after fixation with 10% TCA and reading wells at 560 nm.Viability and proliferation of PBMC (T cells) was quantified by Alamar Blue reduction for the SAg and BT systems. For PBMC viability (referred to as PBMC Cytotoxicity within the assay endpoint names), cells were plated (75,000/well in a 96-well plate) and then chemical samples added for 1 h before addition of activators, SEB and TSST-1 (20 ng/mL final concentration each). Cells were incubated for 90 h. Then, Alamar Blue (20 uL/well) (Invitrogen, Cat DAL1100) was added for 6 h, and the plates were read with a fluorescence microplate reader at 546/580 nm (excitation/emission). For PBMC proliferation, cells were plated and activated as above but incubated for only 16 h prior to addition of Alamar Blue. Plates were read after 6 h.
Consider `NS(=O)(=O)C(F)(F)C(F)(F)C(F)(F)C(F)(F)C(F)(F)C(F)(F)C(F)(F)C(F)(F)F`, for which the AC50 is 46.5 µM (active) and the result was inactive.

In the case of `O=S(=O)(O)C(F)(F)C(F)(F)C(F)(F)C(F)(F)F`, the result was inactive.

Turning to `Oc1c(Cl)c(Cl)c(Cl)c(Cl)c1Cl`, the outcome was inactive.

As to `Sc1ccccc1`, the outcome was inactive.

Take `O=C(O)C(F)(F)C(F)(F)C(F)(F)C(F)(F)C(F)(F)C(F)(F)C(F)(F)C(F)(F)C(F)(F)F`: the AC50 is 37.8 µM (active) and the outcome was inactive.

Consider `O=C(O)C(F)(F)C(F)(F)C(F)(F)C(F)(F)C(F)(F)C(F)(F)C(F)(F)C(F)(F)F`, for which the result was inactive.

On to `O=S(=O)(O)C(F)(F)C(F)(F)C(F)(F)C(F)(F)C(F)(F)C(F)(F)F`, for which the outcome was inactive.

As to `O=C(O)C(F)(F)C(F)(F)C(F)(F)C(F)(F)C(F)(F)F`, the result was inactive.

By AC50 is commonly meant the concentration at which the activity in the assay is half-maximal.
